CYP2C9 act: activators of human CYP2C9; recombinant CYP2C9, luciferin-H conversion, luminescence; active compounds read high; factor 1 = untreated enzyme, 0 = blocked; activation factor at 5 µM; hit rate 1.4% among 96,000;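 active means activation factor of 2 or more for CYP2C9 at a 5 µM dose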;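 further: 0 = sulfaphenazole-blocked wells and 1 = vehicle-only wells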
CYP2C19 inh: inhibitors of human CYP2C19. CYP2C19 Supersomes, luciferin-H EGE luminescence, 30 min. inhibition, % at 5 µM. hit rate 21% among 96,000;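 active means CYP2C19 inhibition above a set limit at 5 µM in the primary screen, cut at about 50% in these data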;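 further: plate controls were negative control wells for no effect and 2.5 mM tranylcypromine positive control for full effect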
Target sequence (P33261 whole entry, looked up): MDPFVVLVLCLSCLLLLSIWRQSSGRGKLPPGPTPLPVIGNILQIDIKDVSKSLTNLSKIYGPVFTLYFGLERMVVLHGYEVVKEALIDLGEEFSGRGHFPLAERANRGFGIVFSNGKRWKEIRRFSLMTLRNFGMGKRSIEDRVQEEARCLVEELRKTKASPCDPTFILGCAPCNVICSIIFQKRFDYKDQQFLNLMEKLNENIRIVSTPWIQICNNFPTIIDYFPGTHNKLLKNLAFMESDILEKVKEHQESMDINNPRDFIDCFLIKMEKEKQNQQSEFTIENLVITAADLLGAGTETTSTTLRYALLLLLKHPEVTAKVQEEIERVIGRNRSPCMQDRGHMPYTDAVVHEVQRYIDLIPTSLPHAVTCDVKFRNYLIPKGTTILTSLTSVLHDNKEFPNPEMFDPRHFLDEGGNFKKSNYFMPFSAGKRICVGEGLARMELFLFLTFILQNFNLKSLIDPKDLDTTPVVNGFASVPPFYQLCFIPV
CYP2C19 activ: increases human CYP2C19 enzyme activity. P33261. recombinant CYP2C19, luciferin-H EGE luminescence; active compounds read high; 0 = fully inhibited enzyme, 1 = untreated enzyme. activation factor at 5 µM. 96,000 tested, under 10 active. AID 1025;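 active means activation factor of at least 2 at 5 µM in the primary screen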;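 further: 0 = wells with 2.5 mM tranylcypromine and 1 = vehicle-only wells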
Cav32 inh: blocks human Cav3.2 T-type calcium channel; O95180; Cav3.2-expressing cells, Fluo-4 calcium fluorescence FDSS; active compounds read low; B-score at 10 µM; hit rate 4% among 100,000; AID 449739;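 active means single-dose well whose peak fluorescence ratio is a statistical outlier from its plate by either plate-standardised score or position-corrected B-score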
CYP2C9 inhib: blocks human cytochrome P450 2C9; CYP2C9 Supersomes, luciferin-H conversion, luminescence; inhibition, % at 5 µM; hit rate 20% among 96,000; AID 777;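 active means blocking of liver enzyme CYP2C9 beyond about 50% at 5 µM, limit read from the data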
Active calls of the source: *; · = not tested or not shown. An excerpt weighted towards active compounds, which were near 27% of everything screened.

SMILES	CYP2C9 act	CYP2C19 inh	CYP2C19 activ	Cav32 inh	CYP2C9 inhib
CN1CCn2c1nc(N1CCOCC1)nc2=O	0.9	-3.9	1	-0.227	8.5
N=c1n(Cc2ccccc2)c2ccccc2n1CC(O)COc1ccccc1 (centres undefined)	1	-2.5	1	-4.93*	-1.0
O=C(O)CCCCCCCCCC(=O)c1cccs1	1.1	-5.8	1.1	-2.27	-10.9
Cc1ccc(Cn2cnc3c(nnn3Cc3ccc(Cl)cc3)c2=O)cc1	0.8	20.7	0.8	-0.971	17.5
Cc1ccc(NC(=O)CSc2nnc(-c3ccco3)c(-c3ccco3)n2)cc1	0	98.0*	0	-1.12	95.2*
CC(C)(C)N1C(=O)Cc2c1nc(N)c1c(N)nc(N3CCCCC3CO)c(C#N)c21 (centres undefined)	0.2	27.7	0.7	-0.024	75.1*
COc1cc2c(c(OC)c1)C(c1ccncc1)CC(=O)N2 (centres undefined)	0.1	76.5*	0.2	0.988	90.0*
O=C1c2cccc(O)c2C(=O)c2c(O)cccc21	·	·	·	-0.451	·
O=C(c1cccs1)N1CCN(c2ccc(F)cc2)CC1	0.9	15.0	0.8	0.353	5.4
CC(=O)Nc1nc(-c2ccccc2)ns1	·	·	·	0.881	·
COc1ccc2nc3oc(C(=O)NCc4cccs4)cc3cc2c1	0.7	46.7	0.5	1.22	26.4
Cc1ccc(N(CC(=O)Nc2ccccc2-c2ccccc2)S(=O)(=O)c2ccccc2)cc1	0.4	54.9*	0.5	-2.16	59.6*
O=C1C(=O)N(Cc2cccnc2)C(c2ccccn2)/C1=C(/O)c1ccc(Br)cc1 (centres undefined)	0.1	-0.7	1	-1.47	86.0*
Cc1csc(NC(=O)c2c(-c3c(Cl)cccc3Cl)noc2C)n1	0.1	83.4*	0.2	-0.82	88.9*
Cc1ccc2cc(CN(Cc3ccco3)C(=O)NCc3ccccc3)c(=O)[nH]c2c1C	0.6	22.1	0.8	-4.32*	37.4
O=C(CSc1nc2ccsc2c(=O)n1NC(=O)c1ccccc1)Nc1nccs1	·	·	·	-0.388	·
Cc1ccc(C2CCN(C(=O)Nc3ccccc3)C2)cc1 (centres undefined)	0.7	60.5*	0.4	-3.58	30.5
COc1ccc(C(=O)NC(C)(C)C)cc1S(=O)(=O)N1CCCC1	0.5	10.3	0.9	1.32	53.4*
O=C(Nc1ccc2c(c1)OCO2)C1CC(c2ccc(F)cc2)=NO1 (centres undefined)	0.8	53.4*	0.5	-0.273	20.6
CCS(=O)(=O)N1CCN(S(=O)(=O)c2ccccc2)CC1	0.8	35.2	0.6	0.378	21.7
CCOC(=O)c1c(C)oc2c1c(C=NC1CCS(=O)(=O)C1)c(O)c1ccccc12 (centres undefined)	0.5	18.2	0.8	·	47.4
CCS(=O)(=O)Nc1ccc(Cc2ccncc2)cc1	0.1	92.8*	0.1	0.85	94.8*
COc1cc(C=C(C(C)=O)C(C)=O)ccc1O	1.4	-4.9	1	1.05	-35.9
O=C(CSc1nnc(Cn2c(=O)sc3ccccc32)n1-c1ccccc1)N1CCCC1	·	·	·	0.173	·
Cc1ccnc(N2C(=O)C3C4CC(C(Br)C4Br)C3C2=O)c1 (centres undefined)	1	5.5	0.9	0.563	-3.8
SMILES	CYP2C9 act	CYP2C19 inh	CYP2C19 activ	Cav32 inh	CYP2C9 inhib
COC(=O)c1ccc(CSc2nc3ccc(Cl)cc3[nH]2)o1	0.2	54.4*	0.5	-3.55	79.9*
C[C@@]1([C@@H](NC(=O)c2cccs2)c2ccc(-c3ccccc3)cc2)C[C@H]1C1CCCCC1	·	·	·	0.071	·
Cc1ccc(NC2=C(Cl)C(=O)OC2OC(=O)c2ccco2)c(C)c1 (centres undefined)	·	·	·	-0.693	·
CCOC(=O)c1ccc(NC(=O)CCc2nc(-c3cccc(C)c3)no2)cc1	0.5	0.0	1	-0.892	52.0*
CCS(=O)(=O)N1CCN(Cc2nc3ccccc3c(=O)[nH]2)CC1	0.9	3.2	1	0.592	6.2
CCN1CCN(Cc2ccc3c(c2)Cc2ccccc2-3)CC1	1.1	-7.5	1.1	·	-10.9
COC(=O)c1cc(NCc2ccccc2F)ccc1N1CCOCC1	0.5	86.9*	0.1	0.168	54.9*
COCCOC(=O)c1c(C)oc2ccc(OC(=O)c3c(OC)cccc3OC)cc12	0	92.7*	0.1	-1.45	95.8*
O=C(Nc1sc2c(c1C(=O)O)CCCCC2)c1ccco1	0.5	39.5	0.6	0.448	51.2*
CCC(=O)Nc1ccc2c(c1)ncn2-c1ccccc1	0.9	4.7	1	1.12	11.1
COc1cccc(NC(=O)c2cccc(OC)c2OC)c1	1.7	81.0*	0.2	-1.36	-73.2
O=C1N2CCSC2=NC1(NS(=O)(=O)c1ccccc1)C(F)(F)F (centres undefined)	0.9	0.1	1	-0.341	10.5
CCOc1ccc(NC(=O)c2ccccc2OCC(=O)c2ccccc2)cc1	0.1	61.3*	0.4	-0.795	88.1*
O=C1CC(c2ccc3c(c2)OCO3)c2cc3c(cc2N1)OCO3 (centres undefined)	0.4	64.4*	0.4	-0.00469	60.3*
CCN(CC)CCNc1nc2c(c(=O)n(C)c(=O)n2C)n1C/C=C(/C)Cl	1	-2.2	1	0.709	0.4
CCCCn1c(SCC(=O)Nc2nnc(C)s2)nnc1-c1ccoc1C	0.2	31.1	0.7	-1.3	80.6*
CSc1nc(Oc2ccc3ccccc3c2)c2ccccc2n1	0.6	38.4	0.6	-2.61	36.4
CCCCc1ccc(NC(=O)CSCc2cc(=O)[nH][nH]2)cc1	0.8	22.8	0.8	-0.707	15.5
Nc1ccccc1-c1nnc(SCc2ccccc2Cl)[nH]c1=O	0.1	43.2	0.6	-0.566	87.6*
CCSc1nc(N)c2c3c(sc2n1)CCC3	0.7	96.1*	0	0.334	31.1
CC(=O)Nc1ccc(S(=O)(=O)NC(CC(=O)N(C)Cc2ccccc2)C(C)C)cc1 (centres undefined)	1	25.2	0.7	0.482	-1.9
CN(C(=O)c1ccc(Cl)c(S(=O)(=O)N2CCOCC2)c1)c1ccccc1C(=O)O	0.9	-7.7	1.1	1.42	6.8
COC(=O)Oc1ccc(/C=N/NC(=O)CSCc2ccccc2Br)cc1OC	0.3	56.5*	0.4	-1.15	67.4*
CC1(C)CC(=O)C(C=NCCN2CCN(CCc3ccccc3)CC2)=C(O)C1	·	·	·	-0.0131	·
O=C1/C(=C/c2ccc(O)c(O)c2)Oc2cc(O)ccc21	·	·	·	-0.501	·
COc1ccc(C(=O)NC2CCCCC2)cc1S(=O)(=O)N1CCCC1	0.5	31.4	0.7	0.394	53.4*
N#Cc1ccc(C(=O)Nc2ccc(N3CCN(C(=O)c4ccco4)CC3)cc2)c(F)c1	0.8	11.9	0.9	1.63	19.6

Bioassay records: PubChem BioAssay, several laboratories
